# Source: ChEMBL document CHEMBL1961873, “Compounds: GSK PKIS; Assays: Nanosyn kinase panel” (2012)
# Key:
# [1] = target: CDK3/Cyclin E (Homo sapiens) (UniProt P24864+Q00526); conditions: at 1 µM;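 further: each figure is a mean percent inhibition of the CDK3/cyclin E complex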
# [2] = target: Cyclin-dependent kinase 4 (Homo sapiens) (UniProt P11802); conditions: at 0.1 µM
# [3] = target: Cyclin-dependent kinase 4 (Homo sapiens) (UniProt P11802); conditions: at 1 µM
# [4] = target: Cyclin-dependent kinase 5 (Homo sapiens) (UniProt Q00535); conditions: at 0.1 µM
# Cyclin-dependent kinase 5 (Homo sapiens), sequence (Q00535 whole entry, looked up): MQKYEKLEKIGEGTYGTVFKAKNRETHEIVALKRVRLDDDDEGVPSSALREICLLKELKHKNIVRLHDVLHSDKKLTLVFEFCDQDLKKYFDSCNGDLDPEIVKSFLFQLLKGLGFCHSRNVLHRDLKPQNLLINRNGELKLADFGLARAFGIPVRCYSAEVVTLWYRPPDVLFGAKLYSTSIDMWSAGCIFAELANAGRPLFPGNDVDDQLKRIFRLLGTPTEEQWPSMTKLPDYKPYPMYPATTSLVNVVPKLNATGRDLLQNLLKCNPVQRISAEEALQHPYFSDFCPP
# [5] = target: Cyclin-dependent kinase 5 (Homo sapiens) (UniProt Q00535); conditions: at 1 µM
# [6] = target: Cyclin-dependent kinase 6 (Homo sapiens) (UniProt Q00534); conditions: at 0.1 µM
# Cyclin-dependent kinase 6 (Homo sapiens), sequence (Q00534 whole entry): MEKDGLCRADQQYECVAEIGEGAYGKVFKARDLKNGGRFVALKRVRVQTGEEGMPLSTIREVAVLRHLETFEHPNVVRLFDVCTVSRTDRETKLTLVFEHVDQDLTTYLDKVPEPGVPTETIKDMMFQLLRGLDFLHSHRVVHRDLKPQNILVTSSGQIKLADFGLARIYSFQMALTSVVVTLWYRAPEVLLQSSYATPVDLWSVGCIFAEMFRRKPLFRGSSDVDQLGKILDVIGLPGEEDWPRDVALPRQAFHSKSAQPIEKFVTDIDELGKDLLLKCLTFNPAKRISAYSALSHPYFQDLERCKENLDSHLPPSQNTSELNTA
# [7] = target: Cyclin-dependent kinase 6 (Homo sapiens) (UniProt Q00534); conditions: at 1 µM
# [8] = target: Dual specificity protein kinase CLK2 (Homo sapiens) (UniProt P49760); conditions: at 0.1 µM
# Dual specificity protein kinase CLK2 (Homo sapiens), sequence (P49760 whole entry, looked up): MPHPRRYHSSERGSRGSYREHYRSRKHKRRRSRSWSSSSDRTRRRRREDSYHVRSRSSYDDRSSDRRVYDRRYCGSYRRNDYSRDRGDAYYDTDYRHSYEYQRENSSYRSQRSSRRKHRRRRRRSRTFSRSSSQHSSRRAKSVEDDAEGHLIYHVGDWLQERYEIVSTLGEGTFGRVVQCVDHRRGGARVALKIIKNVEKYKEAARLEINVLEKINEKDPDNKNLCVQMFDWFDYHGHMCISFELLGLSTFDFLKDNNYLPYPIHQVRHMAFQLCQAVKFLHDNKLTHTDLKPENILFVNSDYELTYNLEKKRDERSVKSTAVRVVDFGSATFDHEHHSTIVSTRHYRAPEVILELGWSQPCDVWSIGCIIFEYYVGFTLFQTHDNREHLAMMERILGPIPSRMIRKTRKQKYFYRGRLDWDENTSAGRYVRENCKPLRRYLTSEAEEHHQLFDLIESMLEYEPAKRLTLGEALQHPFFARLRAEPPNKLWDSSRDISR
# [9] = target: Dual specificity protein kinase CLK2 (Homo sapiens) (UniProt P49760); conditions: at 1 µM
# [10] = target: Dual specificity protein kinase CLK3 (Homo sapiens) (UniProt P49761); conditions: at 0.1 µM
# Dual specificity protein kinase CLK3 (Homo sapiens), sequence (P49761 whole entry, looked up): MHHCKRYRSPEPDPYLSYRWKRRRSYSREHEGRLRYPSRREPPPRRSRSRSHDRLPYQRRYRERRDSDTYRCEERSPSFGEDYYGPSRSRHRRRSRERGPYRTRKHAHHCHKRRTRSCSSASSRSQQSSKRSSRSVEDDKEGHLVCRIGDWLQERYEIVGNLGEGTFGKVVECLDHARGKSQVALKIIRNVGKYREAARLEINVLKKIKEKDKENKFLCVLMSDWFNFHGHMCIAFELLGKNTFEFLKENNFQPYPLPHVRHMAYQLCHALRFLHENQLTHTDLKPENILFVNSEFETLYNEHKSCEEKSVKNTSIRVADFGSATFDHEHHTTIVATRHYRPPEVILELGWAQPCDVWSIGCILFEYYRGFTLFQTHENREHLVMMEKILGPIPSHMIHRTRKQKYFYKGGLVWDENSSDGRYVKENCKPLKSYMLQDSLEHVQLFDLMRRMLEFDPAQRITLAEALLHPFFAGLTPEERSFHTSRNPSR
# Cyclin-dependent kinase 4 (Homo sapiens), sequence (P11802 whole entry): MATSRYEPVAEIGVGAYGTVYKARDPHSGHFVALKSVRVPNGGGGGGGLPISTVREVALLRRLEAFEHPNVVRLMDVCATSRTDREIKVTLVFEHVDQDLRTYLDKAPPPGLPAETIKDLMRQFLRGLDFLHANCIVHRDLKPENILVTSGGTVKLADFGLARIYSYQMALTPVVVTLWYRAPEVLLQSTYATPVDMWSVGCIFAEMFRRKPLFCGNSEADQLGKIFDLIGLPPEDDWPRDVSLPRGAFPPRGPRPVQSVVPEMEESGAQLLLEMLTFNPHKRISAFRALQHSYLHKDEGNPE
# CDK3/Cyclin E (Homo sapiens), sequence (P24864 whole entry, looked up): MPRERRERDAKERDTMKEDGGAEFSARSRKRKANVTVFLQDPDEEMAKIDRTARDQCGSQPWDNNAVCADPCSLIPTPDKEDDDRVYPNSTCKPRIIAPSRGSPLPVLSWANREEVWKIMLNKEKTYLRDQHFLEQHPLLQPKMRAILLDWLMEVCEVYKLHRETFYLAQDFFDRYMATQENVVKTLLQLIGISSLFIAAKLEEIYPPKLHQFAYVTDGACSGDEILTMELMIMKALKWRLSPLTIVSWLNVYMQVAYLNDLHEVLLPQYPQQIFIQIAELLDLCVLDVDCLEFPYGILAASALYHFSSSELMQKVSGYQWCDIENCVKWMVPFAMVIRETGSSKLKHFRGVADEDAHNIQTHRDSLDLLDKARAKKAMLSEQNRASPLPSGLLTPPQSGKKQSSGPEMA
# CDK3/Cyclin E (Homo sapiens), sequence (Q00526 whole entry, looked up): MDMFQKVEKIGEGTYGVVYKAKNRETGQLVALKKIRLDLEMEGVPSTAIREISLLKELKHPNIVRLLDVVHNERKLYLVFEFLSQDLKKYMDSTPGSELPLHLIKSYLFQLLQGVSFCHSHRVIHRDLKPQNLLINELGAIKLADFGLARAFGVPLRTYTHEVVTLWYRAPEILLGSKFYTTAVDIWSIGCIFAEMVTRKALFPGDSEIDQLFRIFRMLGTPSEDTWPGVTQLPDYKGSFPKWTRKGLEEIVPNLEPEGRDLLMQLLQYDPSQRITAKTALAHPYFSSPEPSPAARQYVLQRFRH
Compound,inhibition [1],inhibition [2],inhibition [3],inhibition [4],inhibition [5],inhibition [6],inhibition [7],inhibition [8],inhibition [9],inhibition [10]
Fc1cccc(COc2ccc(Nc3ncnc4sc(-c5cccs5)cc34)cc2Cl)c1,0.05%,0.35%,2.13%,0.55%,1.81%,-0.81%,0.5%,1.58%,1.69%,0.66%
c1cnn2ncc(-c3ccnc(Nc4ccc5c(c4)OCCO5)n3)c2c1,85.6%,51.9%,85.7%,57.4%,90.4%,46.5%,85%,90.1%,97.6%,12.6%
Cn1cc(C=C2C(=O)Nc3cccnc32)c2ccccc21,3.36%,4.89%,11%,5.57%,7.28%,1.04%,8.56%,3.28%,13.7%,0.62%
Nc1ncnc2occ(-c3ccc(NC(=O)Nc4cccc(C(F)(F)F)c4)cc3)c12,16.6%,3.45%,6.6%,0.37%,4.7%,1.3%,2.21%,0.14%,2.59%,1.01%
COc1ccc(-c2nn3ncccc3c2-c2ccnc(Nc3ccc(Cl)c(C(F)(F)F)c3)n2)cc1,-0.57%,1.13%,2.09%,0.45%,0.19%,0.68%,1.73%,0.95%,1.59%,1.77%
CCN1CCC(CC(=O)Nc2n[nH]c3nc(-c4cccs4)c(Br)cc23)CC1,9.52%,5.84%,37%,0.96%,2.52%,30.9%,70.8%,-1.44%,2.75%,0.48%
O=C1NC(=O)C(N2CCc3ccccc32)=C1c1ccc(Cl)cc1,0.23%,3.68%,5.74%,2.06%,2.74%,-3.76%,5.39%,-0.03%,0.46%,2.68%
COc1ccccc1Nc1ncc(-c2ccccc2)o1,-1.14%,0.89%,2.21%,0.04%,1.68%,-0.22%,-0.99%,0.98%,0.86%,1.23%
Cc1cc(O)cc(C)c1/C=C/c1cncc(-c2nn[nH]n2)c1,-2.12%,-0.96%,0%,-3.06%,-3.35%,-6.34%,-0.68%,2.78%,1.31%,–
O=C(Nc1n[nH]c2nc(-c3ccco3)c(Br)cc12)C1CC1,2.69%,2.78%,8.19%,0.87%,3.63%,-1.81%,12.9%,1.95%,2.79%,0.97%
Nc1nc(-c2ccc3c(c2)C(=Cc2cc(Br)c(O)c(Br)c2)C(=O)N3)cs1,-0.65%,-0.86%,2.39%,1.35%,2.98%,-5%,-0.79%,1.02%,2.39%,0.15%
CC1=C(C(=O)Nc2ccc3[nH]ncc3c2)C(c2ccc3ccccc3c2)CC(=O)N1 (centres undefined),2.9%,2.41%,2.46%,1.12%,3.42%,3.45%,4.44%,1.34%,2.42%,2.41%
Fc1cccc(COc2ccc(Nc3ncnc4cc(-c5ccc[nH]5)sc34)cc2Cl)c1,-1.23%,-1.38%,1.79%,-2.8%,-0.09%,-9.87%,-4.56%,0.06%,-0.33%,-2.46%
[O-][S+]1CCN(Cc2ccc(-c3ccc4ncnc(Nc5ccc(OCc6ccccc6)c(F)c5)c4c3)o2)CC1,-0.37%,1.78%,2.34%,0.47%,0.42%,-2.8%,-0.74%,1.05%,0.69%,0.9%
COC(=O)Nc1nc2cc(Oc3ccc(NC(=O)Nc4cccc(C(=O)O)c4)cc3)ccc2[nH]1,-0.13%,-1.05%,2.01%,-1.87%,-0.58%,4.45%,2.67%,2.17%,0.77%,-3.22%
CCn1c(-c2nonc2N)nc2cnc(Oc3cccc(NC(=O)c4ccc(OCCN5CCOCC5)cc4)c3)cc21,-2.11%,3.32%,2.38%,-0.26%,0.42%,-1.58%,-0.79%,-0.98%,-0.12%,0.57%
